Laboratory results: the supplement of paper PMC8728848
Only a selection was taken, and the strongest signals are over-represented in it overall.

How the values were obtained:
Experiment in all cases: glycan array binding signal (z-score within array); higher = stronger binding
Conditions in all cases: glycan notation: IUPAC condensed, linker removed
[1] = target: GlcNAc(b1-2)[GlcNAc(b1-6)]Man(a1-6)[GlcNAc(b1-2)Man(a1-3)]Man(b1-4)GlcNAc(b1-4)[Fuc(a1-6)]GlcNAc
Method in brief: (§1)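 Negative Z-scores can be read as non-binding. The Z-score is calculated within each array and then averaged across arrays of one protein sequence at different concentrations or buffers and across linkers. Arrays, 3228 in all, were curated from the Consortium for Functional Glycomics database and kept only where the protein sequence was available.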

[2] = target: GlcNAc(b1-3)Gal(b1-4)GlcNAc(b1-2)Man(a1-3)[GlcNAc(b1-3)Gal(b1-4)GlcNAc(b1-2)Man(a1-6)]Man(b1-4)GlcNAc(b1-4)[Fuc(a1-6)]GlcNAc
Method in brief: as §1

[3] = target: GlcNAc(b1-3)Gal(b1-4)GlcNAc(b1-3)Gal(b1-4)GlcNAc(b1-3)Gal(b1-4)GlcNAc(b1-3)Gal(b1-4)GlcNAc(b1-2)Man(a1-3)[GlcNAc(b1-3)Gal(b1-4)GlcNAc(b1-3)Gal(b1-4)GlcNAc(b1-3)Gal(b1-4)GlcNAc(b1-3)Gal(b1-4)GlcNAc(b1-2)Man(a1-6)]Man(b1-4)GlcNAc(b1-4)[Fuc(a1-6)]GlcNAc
Method in brief: as §1

[4] = target: GlcNAc(b1-3)Gal(b1-4)GlcNAc(b1-3)[GlcNAc(b1-3)Gal(b1-4)GlcNAc(b1-3)]GalNAc
Method in brief: as §1

GlcNAc(b1-6)GalNAc = target: GlcNAc(b1-6)GalNAc
Method in brief: as §1

[5] = target: Man(a1-2)Man(a1-3)[Man(a1-2)Man(a1-6)]Man
Method in brief: as §1

[6] = target: Man(a1-3)[Man(a1-6)]Man(b1-4)GlcNAc(b1-4)GlcNAc
Method in brief: as §1

[7] = target: Neu5Ac(a2-3)Gal(b1-3)GlcNAc(b1-2)Man(a1-3)[Neu5Ac(a2-3)Gal(b1-3)GlcNAc(b1-2)Man(a1-6)]Man(b1-4)GlcNAc(b1-4)GlcNAc
Method in brief: as §1

[8] = target: Neu5Ac(a2-3)Gal(b1-3)[GlcNAc(b1-6)]GalNAc
Method in brief: as §1

[9] = target: Neu5Ac(a2-3)Gal(b1-4)[Fuc(a1-3)]GlcNAc(b1-6)[Neu5Ac(a2-3)Gal(b1-3)]GalNAc
Method in brief: as §1

[10] = target: Neu5Ac(a2-3)[Neu5Ac(a2-6)]GalNAc
Method in brief: as §1

[11] = target: Neu5Ac(a2-6)Gal(b1-4)GlcNAc(b1-2)Man(a1-3)Man(b1-4)GlcNAc(b1-4)GlcNAc
Method in brief: as §1

[12] = target: Neu5Ac(a2-6)Gal(b1-4)GlcNAc(b1-2)Man(a1-3)[Man(a1-6)]Man(b1-4)GlcNAc(b1-4)GlcNAc
Method in brief: as §1

[13] = target: Neu5Ac(a2-6)Gal(b1-4)GlcNAc(b1-2)Man(a1-3)[Neu5Ac(a2-3)Gal(b1-4)GlcNAc(b1-2)Man(a1-6)]Man(b1-4)GlcNAc(b1-4)GlcNAc
Method in brief: as §1

[14] = target: Neu5Ac(a2-6)Gal(b1-4)GlcNAc(b1-2)Man(a1-3)[Neu5Ac(a2-6)Gal(b1-4)GlcNAc(b1-2)Man(a1-6)]Man(b1-4)GlcNAc(b1-4)[Fuc(a1-6)]GlcNAc
Method in brief: as §1

[15] = target: Neu5Ac(a2-6)Gal(b1-4)GlcNAc(b1-2)Man(a1-6)[Gal(b1-4)GlcNAc(b1-2)Man(a1-3)]Man(b1-4)GlcNAc(b1-4)GlcNAc
Method in brief: as §1

[16] = target: Neu5Ac(a2-6)Gal(b1-4)GlcNAc(b1-2)[Neu5Ac(a2-6)Gal(b1-4)GlcNAc(b1-4)]Man(a1-3)[GlcNAc(b1-4)][Neu5Ac(a2-6)Gal(b1-4)GlcNAc(b1-2)[Neu5Ac(a2-6)Gal(b1-4)GlcNAc(b1-6)]Man(a1-6)]Man(b1-4)GlcNAc(b1-4)GlcNAc
Method in brief: as §1

[17] = target: Neu5Ac(a2-6)Gal(b1-4)GlcNAc(b1-6)[Gal(b1-3)GlcNAc(b1-3)]Gal(b1-4)Glc
Method in brief: as §1

B1: RBMC2 (Vibrio cholerae) (protein)
chain: KISVRSGFAIDAIGASASTLVGGTGGNLNAAVNVKDIKAIDLTWGKYYWGGYHLLALDFRMSNGSVISMGSKNYAYSKQTERFTVPAGSRIKGIKAWTAGWLLDGVQFELA
glycan array binding signal (z-score) [1]: -0.178 | glycan array binding signal (z-score) [2]: 3.51 | glycan array binding signal (z-score) [3]: 1.92 | glycan array binding signal (z-score) [4]: -0.222 | glycan array binding signal (z-score) (GlcNAc(b1-6)GalNAc): -0.19 | glycan array binding signal (z-score) [5]: -0.48 | glycan array binding signal (z-score) [6]: 4.41 | glycan array binding signal (z-score) [7]: -0.017 | glycan array binding signal (z-score) [8]: -0.155 | glycan array binding signal (z-score) [9]: -0.025 | glycan array binding signal (z-score) [10]: -0.245 | glycan array binding signal (z-score) [11]: -0.132 | glycan array binding signal (z-score) [12]: 12.3 | glycan array binding signal (z-score) [13]: 3.39 | glycan array binding signal (z-score) [14]: 3.57 | glycan array binding signal (z-score) [15]: 3.52 | glycan array binding signal (z-score) [16]: -0.425 | glycan array binding signal (z-score) [17]: -0.398
